From ChEMBL document CHEMBL1961873, “Compounds: GSK PKIS; Assays: Nanosyn kinase panel” (2012)

Experiments:
[1] = molecular target: 5'-AMP-activated protein kinase catalytic subunit alpha-2 (Homo sapiens) (UniProt P54646); conditions: at 1 µM
[2] = molecular target: T1, NUAK family SNF1-like kinase 1 (Homo sapiens) (UniProt O60285); conditions: at 0.1 µM
T1 sequence (whole entry): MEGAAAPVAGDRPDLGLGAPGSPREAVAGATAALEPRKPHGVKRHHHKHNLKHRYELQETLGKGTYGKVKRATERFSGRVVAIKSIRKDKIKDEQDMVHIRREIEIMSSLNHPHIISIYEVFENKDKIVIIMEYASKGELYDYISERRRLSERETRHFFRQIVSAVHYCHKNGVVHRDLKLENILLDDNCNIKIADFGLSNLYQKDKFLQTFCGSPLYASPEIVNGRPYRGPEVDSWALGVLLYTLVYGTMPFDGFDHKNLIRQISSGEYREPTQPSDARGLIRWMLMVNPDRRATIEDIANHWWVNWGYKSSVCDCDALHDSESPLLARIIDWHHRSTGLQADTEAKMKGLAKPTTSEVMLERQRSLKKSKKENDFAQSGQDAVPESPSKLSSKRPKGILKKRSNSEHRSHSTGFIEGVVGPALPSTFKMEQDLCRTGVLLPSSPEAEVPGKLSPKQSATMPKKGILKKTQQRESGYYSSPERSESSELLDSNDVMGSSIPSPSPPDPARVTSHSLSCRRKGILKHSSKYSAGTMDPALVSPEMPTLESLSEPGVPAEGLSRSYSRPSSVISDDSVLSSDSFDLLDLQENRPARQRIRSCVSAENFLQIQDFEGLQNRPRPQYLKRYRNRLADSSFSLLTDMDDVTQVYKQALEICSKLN

[3] = molecular target: T1, NUAK family SNF1-like kinase 1 (Homo sapiens); conditions: at 1 µM
[4] = molecular target: T2, Serine/threonine-protein kinase BRSK1 (Homo sapiens) (UniProt Q8TDC3); conditions: at 0.1 µM
T2 sequence (whole entry): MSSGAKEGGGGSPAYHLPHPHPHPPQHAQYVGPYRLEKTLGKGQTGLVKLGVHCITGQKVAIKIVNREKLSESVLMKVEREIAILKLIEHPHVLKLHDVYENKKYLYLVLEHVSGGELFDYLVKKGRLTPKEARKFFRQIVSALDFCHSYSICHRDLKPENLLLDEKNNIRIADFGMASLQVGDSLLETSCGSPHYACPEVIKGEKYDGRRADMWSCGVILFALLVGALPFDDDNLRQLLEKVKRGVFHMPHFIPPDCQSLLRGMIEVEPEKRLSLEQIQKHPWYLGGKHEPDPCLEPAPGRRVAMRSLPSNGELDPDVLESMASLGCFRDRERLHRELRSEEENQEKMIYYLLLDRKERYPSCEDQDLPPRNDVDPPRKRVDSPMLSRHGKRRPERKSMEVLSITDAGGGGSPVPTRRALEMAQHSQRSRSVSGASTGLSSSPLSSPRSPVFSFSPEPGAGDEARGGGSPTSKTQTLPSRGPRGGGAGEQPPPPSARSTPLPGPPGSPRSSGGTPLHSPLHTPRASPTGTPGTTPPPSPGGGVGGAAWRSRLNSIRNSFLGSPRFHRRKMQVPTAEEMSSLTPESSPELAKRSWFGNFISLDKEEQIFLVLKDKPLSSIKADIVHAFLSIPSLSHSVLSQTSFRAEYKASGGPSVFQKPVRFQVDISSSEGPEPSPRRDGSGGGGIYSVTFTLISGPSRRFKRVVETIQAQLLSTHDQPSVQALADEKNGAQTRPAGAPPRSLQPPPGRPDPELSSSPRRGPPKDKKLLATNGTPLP

[5] = molecular target: T2, Serine/threonine-protein kinase BRSK1 (Homo sapiens); conditions: at 1 µM
[6] = molecular target: T3, Serine/threonine-protein kinase BRSK2 (Homo sapiens) (UniProt Q8IWQ3); conditions: at 0.1 µM
T3 sequence (whole entry): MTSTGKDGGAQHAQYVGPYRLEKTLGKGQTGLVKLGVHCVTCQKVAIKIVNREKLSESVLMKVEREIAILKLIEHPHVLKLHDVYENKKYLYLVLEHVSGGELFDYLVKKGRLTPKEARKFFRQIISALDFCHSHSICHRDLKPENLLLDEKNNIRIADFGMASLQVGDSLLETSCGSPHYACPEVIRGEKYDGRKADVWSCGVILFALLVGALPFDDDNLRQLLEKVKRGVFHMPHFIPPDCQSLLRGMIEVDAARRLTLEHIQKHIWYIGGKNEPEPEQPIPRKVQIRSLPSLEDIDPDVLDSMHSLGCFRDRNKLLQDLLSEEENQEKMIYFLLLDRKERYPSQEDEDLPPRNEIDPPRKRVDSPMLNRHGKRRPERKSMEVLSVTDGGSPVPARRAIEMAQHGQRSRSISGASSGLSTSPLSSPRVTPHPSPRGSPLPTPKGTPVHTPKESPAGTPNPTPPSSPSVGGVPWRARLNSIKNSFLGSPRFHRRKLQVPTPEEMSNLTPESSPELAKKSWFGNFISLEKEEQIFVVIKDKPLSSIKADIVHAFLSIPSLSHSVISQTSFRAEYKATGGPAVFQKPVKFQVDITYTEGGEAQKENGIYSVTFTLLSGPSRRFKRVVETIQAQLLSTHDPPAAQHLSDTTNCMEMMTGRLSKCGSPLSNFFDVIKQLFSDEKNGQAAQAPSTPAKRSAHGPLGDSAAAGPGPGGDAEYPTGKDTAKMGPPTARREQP

[7] = molecular target: T3, Serine/threonine-protein kinase BRSK2 (Homo sapiens); conditions: at 1 µM
[8] = molecular target: Calcium/calmodulin-dependent protein kinase type 1D (Homo sapiens) (UniProt Q8IU85); conditions: at 0.1 µM
[9] = molecular target: Calcium/calmodulin-dependent protein kinase type 1D (Homo sapiens) (UniProt Q8IU85); conditions: at 1 µM
[10] = molecular target: Calcium/calmodulin-dependent protein kinase type II subunit alpha (Homo sapiens) (UniProt Q9UQM7); conditions: at 0.1 µM
[11] = molecular target: Calcium/calmodulin-dependent protein kinase type II subunit alpha (Homo sapiens) (UniProt Q9UQM7); conditions: at 1 µM
[12] = molecular target: Calcium/calmodulin-dependent protein kinase type II subunit delta (Homo sapiens) (UniProt Q13557); conditions: at 0.1 µM
[13] = molecular target: Calcium/calmodulin-dependent protein kinase type II subunit delta (Homo sapiens) (UniProt Q13557); conditions: at 1 µM
[14] = molecular target: T4, Calcium/calmodulin-dependent protein kinase type IV (Homo sapiens) (UniProt Q16566); conditions: at 0.1 µM
T4 sequence (whole entry): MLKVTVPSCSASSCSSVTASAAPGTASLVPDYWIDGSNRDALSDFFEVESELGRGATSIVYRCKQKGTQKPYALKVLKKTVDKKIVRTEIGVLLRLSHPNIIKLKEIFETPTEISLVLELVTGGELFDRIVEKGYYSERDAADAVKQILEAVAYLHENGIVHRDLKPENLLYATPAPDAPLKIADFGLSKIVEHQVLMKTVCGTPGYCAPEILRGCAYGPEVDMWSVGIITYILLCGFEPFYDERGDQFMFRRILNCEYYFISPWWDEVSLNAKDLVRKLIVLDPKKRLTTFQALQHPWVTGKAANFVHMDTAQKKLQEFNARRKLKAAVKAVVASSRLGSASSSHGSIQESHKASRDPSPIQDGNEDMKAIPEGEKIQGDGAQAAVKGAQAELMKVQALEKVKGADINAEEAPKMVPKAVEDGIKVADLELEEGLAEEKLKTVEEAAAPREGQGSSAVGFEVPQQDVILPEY

[15] = molecular target: T4, Calcium/calmodulin-dependent protein kinase type IV (Homo sapiens); conditions: at 1 µM
[16] = molecular target: T5, Serine/threonine-protein kinase Chk1 (Homo sapiens) (UniProt O14757); conditions: at 0.1 µM
T5 sequence (whole entry): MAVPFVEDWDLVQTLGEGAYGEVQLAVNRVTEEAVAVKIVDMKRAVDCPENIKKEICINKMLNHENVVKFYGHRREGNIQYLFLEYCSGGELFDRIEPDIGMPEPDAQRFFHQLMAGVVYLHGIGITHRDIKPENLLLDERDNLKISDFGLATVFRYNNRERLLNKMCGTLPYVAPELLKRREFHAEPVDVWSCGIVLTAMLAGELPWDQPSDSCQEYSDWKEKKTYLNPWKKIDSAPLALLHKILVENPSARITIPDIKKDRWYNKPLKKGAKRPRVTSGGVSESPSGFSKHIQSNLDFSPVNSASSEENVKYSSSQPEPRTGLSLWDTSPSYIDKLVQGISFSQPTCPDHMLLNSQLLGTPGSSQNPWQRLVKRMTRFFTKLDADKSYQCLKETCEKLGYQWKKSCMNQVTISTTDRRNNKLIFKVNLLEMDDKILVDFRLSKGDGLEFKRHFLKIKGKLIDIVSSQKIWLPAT

[17] = molecular target: T5, Serine/threonine-protein kinase Chk1 (Homo sapiens); conditions: at 1 µM
[18] = molecular target: Serine/threonine-protein kinase Chk2 (Homo sapiens) (UniProt O96017); conditions: at 0.1 µM
[19] = molecular target: Serine/threonine-protein kinase Chk2 (Homo sapiens) (UniProt O96017); conditions: at 1 µM
[20] = molecular target: Death-associated protein kinase 1 (Homo sapiens) (UniProt P53355); conditions: at 0.1 µM;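 also: reported figure is the mean inhibition of DAPK1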
Sequence of Death-associated protein kinase 1 (Homo sapiens) (P53355 whole entry, looked up): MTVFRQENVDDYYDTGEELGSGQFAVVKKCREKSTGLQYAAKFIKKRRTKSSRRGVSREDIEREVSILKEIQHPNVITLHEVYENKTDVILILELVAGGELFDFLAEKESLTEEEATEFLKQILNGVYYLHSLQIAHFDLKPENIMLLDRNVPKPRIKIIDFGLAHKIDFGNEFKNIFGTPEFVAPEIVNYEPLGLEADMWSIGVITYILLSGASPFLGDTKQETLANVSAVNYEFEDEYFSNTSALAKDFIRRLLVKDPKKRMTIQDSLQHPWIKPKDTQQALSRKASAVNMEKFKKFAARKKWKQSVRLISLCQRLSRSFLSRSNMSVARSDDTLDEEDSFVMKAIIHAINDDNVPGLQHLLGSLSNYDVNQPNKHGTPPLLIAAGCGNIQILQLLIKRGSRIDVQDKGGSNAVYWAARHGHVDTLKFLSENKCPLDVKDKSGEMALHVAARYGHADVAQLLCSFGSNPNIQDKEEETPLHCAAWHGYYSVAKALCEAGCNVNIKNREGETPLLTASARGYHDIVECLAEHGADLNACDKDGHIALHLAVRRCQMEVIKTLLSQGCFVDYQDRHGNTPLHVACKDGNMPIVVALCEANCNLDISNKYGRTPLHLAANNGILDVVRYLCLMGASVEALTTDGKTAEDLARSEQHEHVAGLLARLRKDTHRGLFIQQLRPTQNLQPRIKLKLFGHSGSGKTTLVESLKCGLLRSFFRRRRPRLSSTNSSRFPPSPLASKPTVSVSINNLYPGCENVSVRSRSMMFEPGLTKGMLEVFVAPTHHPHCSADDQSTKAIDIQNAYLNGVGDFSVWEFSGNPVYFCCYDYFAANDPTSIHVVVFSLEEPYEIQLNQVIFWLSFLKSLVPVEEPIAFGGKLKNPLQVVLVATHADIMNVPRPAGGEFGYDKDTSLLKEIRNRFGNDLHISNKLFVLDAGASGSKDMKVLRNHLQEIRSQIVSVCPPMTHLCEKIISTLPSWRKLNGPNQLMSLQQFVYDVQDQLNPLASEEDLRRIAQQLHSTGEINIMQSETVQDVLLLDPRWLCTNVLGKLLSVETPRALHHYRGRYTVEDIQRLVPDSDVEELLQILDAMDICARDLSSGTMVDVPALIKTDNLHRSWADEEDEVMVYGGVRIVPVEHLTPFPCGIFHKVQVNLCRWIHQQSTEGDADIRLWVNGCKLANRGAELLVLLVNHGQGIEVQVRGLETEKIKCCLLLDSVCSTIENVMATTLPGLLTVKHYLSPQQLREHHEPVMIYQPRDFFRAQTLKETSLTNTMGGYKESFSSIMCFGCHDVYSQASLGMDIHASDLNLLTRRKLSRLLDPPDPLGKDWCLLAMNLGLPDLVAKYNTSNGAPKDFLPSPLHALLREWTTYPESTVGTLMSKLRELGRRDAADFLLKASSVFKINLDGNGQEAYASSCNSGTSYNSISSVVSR

Sequence of Calcium/calmodulin-dependent protein kinase type II subunit delta (Homo sapiens) (Q13557 whole entry): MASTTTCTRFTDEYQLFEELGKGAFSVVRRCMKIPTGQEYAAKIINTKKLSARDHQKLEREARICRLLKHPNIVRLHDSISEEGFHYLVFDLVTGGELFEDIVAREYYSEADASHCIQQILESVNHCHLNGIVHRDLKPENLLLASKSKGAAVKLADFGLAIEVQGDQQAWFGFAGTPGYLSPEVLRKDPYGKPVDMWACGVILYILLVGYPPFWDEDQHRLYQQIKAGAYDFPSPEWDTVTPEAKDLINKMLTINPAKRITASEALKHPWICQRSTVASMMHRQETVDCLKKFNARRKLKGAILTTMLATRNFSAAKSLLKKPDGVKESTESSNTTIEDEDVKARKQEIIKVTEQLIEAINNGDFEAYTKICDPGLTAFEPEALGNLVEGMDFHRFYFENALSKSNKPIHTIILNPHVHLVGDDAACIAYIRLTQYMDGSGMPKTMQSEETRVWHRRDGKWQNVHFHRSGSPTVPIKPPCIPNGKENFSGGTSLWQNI
Sequence of Calcium/calmodulin-dependent protein kinase type 1D (Homo sapiens) (Q8IU85 whole entry, looked up): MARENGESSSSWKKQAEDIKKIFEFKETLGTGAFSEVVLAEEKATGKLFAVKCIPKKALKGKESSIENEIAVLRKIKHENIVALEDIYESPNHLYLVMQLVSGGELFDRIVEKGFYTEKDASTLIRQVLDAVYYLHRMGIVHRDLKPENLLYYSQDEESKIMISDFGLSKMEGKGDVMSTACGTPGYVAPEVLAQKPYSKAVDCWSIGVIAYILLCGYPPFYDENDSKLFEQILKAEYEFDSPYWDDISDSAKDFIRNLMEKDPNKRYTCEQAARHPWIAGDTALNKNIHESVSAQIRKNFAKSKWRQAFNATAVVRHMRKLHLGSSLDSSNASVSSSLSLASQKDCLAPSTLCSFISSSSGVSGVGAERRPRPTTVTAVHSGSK
Sequence of Calcium/calmodulin-dependent protein kinase type II subunit alpha (Homo sapiens) (Q9UQM7 whole entry): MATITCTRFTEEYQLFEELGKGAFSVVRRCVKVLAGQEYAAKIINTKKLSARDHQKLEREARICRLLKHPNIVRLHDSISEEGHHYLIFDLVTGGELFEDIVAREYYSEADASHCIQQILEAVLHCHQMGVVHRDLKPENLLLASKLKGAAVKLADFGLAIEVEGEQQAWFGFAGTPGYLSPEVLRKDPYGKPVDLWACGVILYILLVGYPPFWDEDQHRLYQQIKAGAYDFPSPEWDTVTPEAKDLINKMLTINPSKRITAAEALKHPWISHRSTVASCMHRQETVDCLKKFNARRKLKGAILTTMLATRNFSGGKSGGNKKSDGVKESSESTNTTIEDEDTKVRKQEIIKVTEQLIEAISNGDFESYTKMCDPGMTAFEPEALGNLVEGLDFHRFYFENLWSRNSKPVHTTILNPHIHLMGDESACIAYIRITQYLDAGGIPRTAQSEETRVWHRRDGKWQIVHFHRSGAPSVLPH
Sequence of 5'-AMP-activated protein kinase catalytic subunit alpha-2 (Homo sapiens) (P54646 whole entry, looked up): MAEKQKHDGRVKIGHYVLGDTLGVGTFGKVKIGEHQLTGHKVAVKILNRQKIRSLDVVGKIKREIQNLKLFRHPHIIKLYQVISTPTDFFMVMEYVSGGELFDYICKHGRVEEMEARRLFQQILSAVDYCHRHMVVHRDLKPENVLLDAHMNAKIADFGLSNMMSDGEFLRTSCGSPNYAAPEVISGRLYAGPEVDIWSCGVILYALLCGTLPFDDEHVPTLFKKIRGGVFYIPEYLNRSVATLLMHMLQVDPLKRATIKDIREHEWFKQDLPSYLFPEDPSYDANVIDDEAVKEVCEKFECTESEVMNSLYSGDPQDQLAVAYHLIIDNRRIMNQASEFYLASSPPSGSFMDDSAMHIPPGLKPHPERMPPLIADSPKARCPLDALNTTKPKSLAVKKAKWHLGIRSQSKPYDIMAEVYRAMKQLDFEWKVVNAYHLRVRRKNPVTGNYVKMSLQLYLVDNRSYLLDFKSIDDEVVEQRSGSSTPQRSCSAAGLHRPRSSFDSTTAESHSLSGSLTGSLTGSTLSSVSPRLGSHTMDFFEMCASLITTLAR
Sequence of Serine/threonine-protein kinase Chk2 (Homo sapiens) (O96017 whole entry): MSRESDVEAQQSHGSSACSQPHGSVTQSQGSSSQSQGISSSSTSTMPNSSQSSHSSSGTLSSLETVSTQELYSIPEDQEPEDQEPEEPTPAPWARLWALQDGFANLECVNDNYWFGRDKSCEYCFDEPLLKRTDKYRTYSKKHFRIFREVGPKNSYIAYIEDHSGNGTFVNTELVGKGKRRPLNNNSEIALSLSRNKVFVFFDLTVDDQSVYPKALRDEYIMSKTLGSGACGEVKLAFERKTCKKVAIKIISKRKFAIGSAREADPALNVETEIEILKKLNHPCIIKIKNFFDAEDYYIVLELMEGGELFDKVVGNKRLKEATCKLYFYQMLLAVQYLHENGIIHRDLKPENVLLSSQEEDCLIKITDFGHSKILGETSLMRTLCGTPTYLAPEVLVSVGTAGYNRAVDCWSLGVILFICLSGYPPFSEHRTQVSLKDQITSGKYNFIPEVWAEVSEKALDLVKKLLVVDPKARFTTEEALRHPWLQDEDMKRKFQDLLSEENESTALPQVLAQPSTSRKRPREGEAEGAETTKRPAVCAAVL

Compound | inhibition [1] | inhibition [2] | inhibition [3] | inhibition [4] | inhibition [5] | inhibition [6] | inhibition [7] | inhibition [8] | inhibition [9] | inhibition [10] | inhibition [11] | inhibition [12] | inhibition [13] | inhibition [14] | inhibition [15] | inhibition [16] | inhibition [17] | inhibition [18] | inhibition [19] | inhibition [20]
COc1ccc2c(-c3ccnc(Nc4cccc(OC(F)(F)F)c4)n3)cnn2n1 | 5.72% | 6.86% | 30.7% | -1.42% | 3.33% | 2.27% | 3.88% | 0.18% | 2.77% | 4.78% | 3.59% | 2.75% | 5.82% | -0.96% | -0.82% | 3.59% | 5.26% | 3.11% | 5.21% | 5.2%
CS(=O)(=O)CCNCc1coc(-c2ccc3ncnc(Nc4ccc(OCc5ccccc5)cc4)c3c2)c1 | 4.29% | 2.46% | 3.61% | 1.86% | -1.55% | 1.32% | 3.39% | 0.92% | 2.2% | 2.93% | 6.16% | 2.95% | 3.61% | 2.14% | 3.11% | 1.85% | 3.43% | 5.28% | 28.8% | 2.7%
CCc1nn2ncccc2c1-c1ccnc(NC2CC2)n1 | 2.42% | -1.38% | 1.14% | 3.05% | 1.03% | 1.62% | 4.01% | 1.12% | 2.41% | 2.89% | 3.03% | 2.51% | 4.18% | 3.71% | 2.48% | 2.02% | 2.69% | 1.64% | 3.66% | 3.5%
COc1cc2ncn(-c3cc(OCc4ccccc4C(F)(F)F)c(C(=O)N(C)C)s3)c2cc1OC | 1.18% | 1.04% | 14.8% | -0.38% | 2.7% | 0.49% | 8.59% | -0.9% | 0.6% | -1.75% | -0.49% | -1.72% | 1.17% | 0.72% | 3.28% | -1.48% | 1.32% | -0.7% | -0.07% | -0.75%
COC(=O)Nc1nc2ccc(S(=O)(=O)c3ccc(NC(=O)Nc4cc(C(F)(F)F)ccc4F)cc3)cc2[nH]1 | 3.39% | 3.25% | 4.84% | 3.17% | 4.39% | 2.33% | 2.89% | 0.42% | 1.45% | 3.34% | 3.22% | 3.61% | 3.6% | -0.05% | 0.07% | 1.24% | 3.43% | 1.62% | 1.94% | 3.73%
COc1ccc2[nH]c3c4[nH]c5ccc(OC)cc5c4c4c(c3c2c1)C(=O)NC4=O | 51.6% | 78% | 77.3% | 71.3% | 102% | 92.2% | 94.9% | 6.96% | 39.6% | 6.99% | 22.9% | 17.4% | 57.6% | -5.78% | -3.69% | 22.4% | 65.6% | 81.2% | 83.4% | 2%
N#Cc1c(NC(=O)CN2CCOCC2)sc2c1CCCC2 | 2.26% | 2.61% | 4.86% | 0.57% | 1.52% | 2.72% | 3.03% | -0.19% | 0.36% | 3.08% | 4.63% | 3.07% | 5.65% | -1.76% | -1.41% | 1.74% | 5.06% | 1.85% | 4.14% | 5.34%
